# In PubChem BioAssay (Tox21):
# “And” between values parts separate entries of the source, which are not always exact repeats. Identical values can stand only once. Results filed as inconclusive are left out. A call without a number means that no potency is given here. The source made the active and inactive calls. Unless noted, calls come from the whole dose curve; as a rule, active = well fitted curve in the direction sought with a large enough effect in the repeat runs; inconclusive = weak or mixed curves; inactive = no such curve, though single readings can be large; an effect the other way counts as inactive or inconclusive.
# Tests used:
# [1] = qHTS assay to identify small molecule agonists of the RXR signaling pathway - cell viability counter screen (AID 1159529); conditions: RXR-alpha-bla HEK293T viability, CellTiter-Glo, 16 h; series mostly up to 76.8 µM;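 note: HEK 293T cells carrying an RXR-alpha UAS beta-lactamase reporter; nearly all actives have a fitted effect of over 50% in size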
# Method in brief: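 RXR-alpha-UAS-bla HEK 293T cells in medium with 2% charcoal-stripped FBS were preincubated 5 hr, then exposed to compounds for 16 hr at 37 C. Viability was read as CellTiter-Glo luminescence after 30 min at room temperature.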
# [2] = qHTS assay to identify small molecule antagonists of the retinoid acid receptor (RAR) signaling pathway - cell viability counter screen (AID 1159551); conditions: C3RL4 cells viability, ATP luminescence (CellTiter-Glo), 6 h; series mostly up to 92.4 µM; note: nearly all actives have a fitted effect of over 35% in size; note: potency is the fitted concentration of half-maximal effect
# Method in brief: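 ATP-based viability, C3RL4 cells, 6 h at 37 C with 1 uM final retinol co-added after compound; luminescence read 30 min post CellTiter-Glo, RT.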
# [3] = qHTS assay to identify small molecule antagonists of the retinoic acid receptor (RAR) signaling pathway (AID 1159552; note: nearly all actives have a fitted effect of over 50% in size; note: potency is the fitted concentration of half-maximal effect); conditions: C3RL4 RARE luciferase reporter, retinol-stimulated, 6 h; series mostly up to 92.4 µM
# Method in brief: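 RARE-luc C3RL4 cells; cpds + 1 uM (final) retinol, 6 hr, 37 C/5% CO2; luciferase reagent, 30 min RT, luminescence readout. Inhibitors of retinol-driven signal scored.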
# [4] = qHTS assay to identify small molecule agonists of the retinoic acid receptor (RAR) signaling pathway (AID 1159553); conditions: C3RL4 RARE luciferase reporter, agonist, 6 h; series mostly up to 73.3 µM; note: potency is the fitted concentration of half-maximal effect
# Method in brief: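 Quantitative high-throughput format: the Tox21 10K library was tested on C3RL4 RARE-luciferase cells for 6 hr at 37 C and 5% CO2, with luminescence measured after a 30 min room-temperature reagent step.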
# [5] = target: Luciferin 4-monooxygenase (Photinus pyralis) (UniProt P08659); assay: qHTS assay to identify small molecule inhibitors of firefly luciferase (AID 1224835); note: nearly all actives have a fitted effect of over 25% in size; note: potency is the fitted concentration of half-maximal effect; conditions: purified P. pyralis luciferase, luminescence inhibition; series mostly up to 115 µM
# Method in brief: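 Biochemical qHTS: compounds run as interplate titrations against purified firefly enzyme, with D-luciferin and ATP each at its KM concentration. Light output recorded by CCD imaging.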
# [6] = qHTS assay to identify small molecule agonists of the constitutive androstane receptor (CAR) signaling pathway - cell viability counter screen (AID 1224836); conditions: HepG2-CYP2B6-hCAR viability, CellTiter-Fluor, 23 h, PK11195 added to every well; series mostly up to 92.4 µM; note: nearly all actives have a fitted effect of over 45% in size; note: potency is the fitted concentration of half-maximal effect
# Method in brief: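 HepG2 cells stably carrying hCAR and a CYP2B6-2.2kb reporter were plated 4 h, then given compounds at 15 concentrations plus PK11195 (final 0.75 uM). After 23 h at 37 C, viability was read by CellTiter-Fluor fluorescence.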
# [7] = qHTS assay to identify small molecule antagonists of the constitutive androstane receptor (CAR) signaling pathway - cell viability counter screen (AID 1224837); conditions: HepG2-CYP2B6-hCAR viability, CellTiter-Fluor, 23 h, co-treated with 50 nM CITCO; series mostly up to 92.4 µM; note: nearly all actives have a fitted effect of over 45% in size; note: potency is the fitted concentration of half-maximal effect
# Method in brief: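 Cells are seeded, rested 4 hr at 37 C/5% CO2, dosed with compound (15-point series) and 50 nM CITCO, incubated a further 23 hr, and then CellTiter-Fluor reagent is added before fluorescence is read. The line is HepG2 with stable hCAR and CYP2B6-2.2kb.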
# [8] = target: Nuclear receptor subfamily 1 group I member 3 (Homo sapiens) (UniProt Q14994); assay: qHTS assay to identify small molecule antagonists of the constitutive androstane receptor (CAR) signaling pathway (AID 1224838); conditions: HepG2-CYP2B6-hCAR luciferase, CITCO-stimulated, 24 h; series mostly up to 92.4 µM; note: nearly all actives have a fitted effect of over 40% in size; note: potency is the fitted concentration of half-maximal effect
# Method in brief: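 Luminescence from a CYP2B6-2.2kb promoter reporter in hCAR-expressing HepG2 cells reflects CAR signaling. Cells received compounds at 15 concentrations and 50 nM CITCO (final), then incubated 24 h at 37 C/5% CO2.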
# [9] = qHTS assay to identify small molecule antagonists of the estrogen related receptor signaling pathway with the pleiotropic PPARgamma coactivator (PGC) from Tox21 10K library - cell viability counter screen (AID 1224840; active = well fitted cell-killing curve with a large enough effect in the repeat runs, not every such curve was filed as active; note: nearly all actives have a fitted effect of over 40% in size; note: potency is the fitted concentration of half-maximal effect); conditions: PGC/ERR reporter cells viability, CellTiter-Fluor, 17.5 h; series mostly up to 92.4 µM
# Method in brief: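 Cell viability is measured by CellTiter-Fluor fluorescence in PGC/ERR cells that receive compounds after a 6-hour attachment period and are then incubated 17.5 hours at 37 C.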
# [10] = qHTS assay to identify small molecule antagonists of the estrogen related receptor signaling pathway with the pleiotropic PPARgamma coactivator (PGC) from Tox21 10K library (AID 1224841; call rule not given here; note: actives are mostly falling curves and most rising ones were filed inactive; nearly all actives have a fitted effect of over 50% in size; note: potency is the fitted concentration of half-maximal effect); conditions: PGC/ERR reporter cell line, ONE-Glo luciferase, 18 h; series mostly up to 92.4 µM
# Method in brief: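 Cells stably carrying the PGC/ERR reporter, seeded at 2,000 per well, received pin-transferred compounds 6 h post-plating. Exposure lasted 18 h at 37 C. Signal: One-Glo luminescence.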
# [11] = target: Thyrotropin receptor (Homo sapiens) (UniProt P16473); assay: qHTS assay to identify small molecule agonists of the thyroid stimulating hormone receptor (TSHR) signaling pathway (AID 1224843; calls by dose curve; note: nearly all actives have a fitted effect of over 45% in size; note: potency is the fitted concentration of half-maximal effect); conditions: TSHR-HEK293 cells, cAMP HTRF, agonist mode, 30 min; series mostly up to 92.4 µM
# Method in brief: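 HEK293/TSHR, 800 cells/well; cpd 30 min RT; add cAMP-d2 + anti-cAMP-cryptate, 1 h RT; fluorescence read on plate reader. 15-pt titration, n=3.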
# [12] = target: Nuclear receptor subfamily 1 group I member 3 (Homo sapiens) (UniProt Q14994); assay: qHTS assay to identify small molecule agonists of the constitutive androstane receptor (CAR) signaling pathway (AID 1224839); conditions: HepG2 hCAR CYP2B6-luciferase, agonist mode, 24 h; series mostly up to 92.4 µM;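 note: HepG2 cells stably carrying human CAR and a CYP2B6 luciferase reporter; nearly all actives have a fitted effect of over 15% in size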
# Method in brief: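 HepG2 cells stably expressing hCAR and a CYP2B6-2.2kb luciferase reporter were treated with compounds at 15 concentrations plus 0.75 uM PK11195 (final) for 24 h at 37 C; luminescence was read after ONE-Glo addition.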
# [13] = qHTS assay to identify small molecule agonists of the estrogen related receptor signaling pathway with the pleiotropic PPARgamma coactivator (PGC) from Tox21 10K library (AID 1224842); conditions: PGC/ERR reporter cell line, luciferase ONE-Glo, 18 h; series mostly up to 92.4 µM; note: nearly all actives have a fitted effect of over 15% in size
# Method in brief: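 PGC/ERR reporter cell line, 2,000 cells per well, incubated 6 h at 37 C before 23 nL compound in DMSO was added. After 18 h at 37 C, One-Glo luminescence read following 30 min at room temperature.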
# [14] = qHTS assay to identify small molecule antagonists of the estrogen related receptor (ERR) signaling pathway from Tox21 library - cell viability counter screen (AID 1224834); conditions: ERR reporter cells viability, CellTiter-Fluor, 17.5 h; series mostly up to 92.4 µM; note: nearly all actives have a fitted effect of over 30% in size; note: potency is the fitted concentration of half-maximal effect
# Method in brief: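 Compounds in DMSO were pinned onto ERR cells that had been incubated for 6 h, and the plates were held at 37 C for 17.5 h. CellTiter-Fluor reagent was then added and fluorescence was measured after 30 min.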
# [15] = qHTS assay to identify small molecule antagonists of the estrogen related receptor (ERR) signaling pathway - cell viability counter screen (AID 1224818); conditions: ERR reporter cell line viability counter screen; series mostly up to 46.1 µM;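 note: viability measured after 17.5 h of compound exposure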
# Method in brief: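 Quantitative high-throughput viability counter screen in ERR cells. Compounds (DMSO) incubated 17.5 h at 37 C; read-out was CellTiter-Fluor fluorescence.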
# [16] = qHTS assay to identify small molecule antagonists of the estrogen related receptor (ERR) signaling pathway (AID 1224819;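 note: luminescence from an ERR-driven luciferase reporter measured with One-Glo reagent; nearly all actives have a fitted effect of over 50% in size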); conditions: ERR reporter cell line, luciferase inhibition; series mostly up to 46.1 µM
# Method in brief: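 ERR reporter cell line (NTP) plated at 2,000 cells/well, settled 6 h at 37C/5% CO2, then exposed to LOPAC compounds for 18 h at 37C. One-Glo luciferase luminescence read after 30 min at room temperature.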
# [17] = qHTS assay to identify small molecule agonists of the estrogen related receptor (ERR) signaling pathway (AID 1224820); conditions: ERR reporter cell line, luciferase agonist mode; series mostly up to 46.1 µM
# Method in brief: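 Luminescence readout (One-Glo, 30 min RT) from NTP-supplied ERR cell line exposed to compounds for 18 h at 37 C. Cells seeded 2,000 per well and pre-incubated 6 h before pin-tool compound transfer.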
# [18] = test system: estrogen-related receptor alpha (ERRalpha) with PGC-1alpha coactivator, human; assay: qHTS assay to identify small molecule antagonists of the estrogen related receptor signaling pathway with the pleiotropic PPARgamma coactivator (PGC) (AID 1224821; calls by dose curve); conditions: ERR/PGC reporter cell line, luciferase, antagonist mode; series mostly up to 46.1 µM
# Method in brief: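 PGC/ERR reporter cells; 6 h pre-incubation 37 C/5% CO2; pin-tool compound in DMSO, 18 h 37 C; One-Glo added, 30 min RT; luminescence read. qHTS antagonist mode.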
# [19] = qHTS assay to identify small molecule antagonists of the estrogen related receptor signaling pathway with the pleiotropic PPARgamma coactivator (PGC) cell viability counter screen (AID 1224822); conditions: ERR/PGC reporter cell line viability counter screen; series mostly up to 46.1 µM
# Method in brief: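 Cytotoxicity in the PGC/ERR cell line is assessed with CellTiter-Fluor, read as fluorescence intensity 30 min after reagent addition, following 17.5 h compound treatment at 37 C.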
# [20] = qHTS assay to identify small molecule agonists of the estrogen related receptor signaling pathway with the pleiotropic PPARgamma coactivator (PGC) (AID 1224823); conditions: ERR/PGC reporter cell line, luciferase agonist mode; series mostly up to 46.1 µM
# Method in brief: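 Luminescence readout (One-Glo, 30 min RT) from PGC/ERR cell line treated 18 h at 37 C with pin-tool-delivered DMSO compound solutions; cells plated 6 h before dosing. Quantitative HTS format.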
# Chain of Thyrotropin receptor (Homo sapiens) (P16473 whole entry, looked up): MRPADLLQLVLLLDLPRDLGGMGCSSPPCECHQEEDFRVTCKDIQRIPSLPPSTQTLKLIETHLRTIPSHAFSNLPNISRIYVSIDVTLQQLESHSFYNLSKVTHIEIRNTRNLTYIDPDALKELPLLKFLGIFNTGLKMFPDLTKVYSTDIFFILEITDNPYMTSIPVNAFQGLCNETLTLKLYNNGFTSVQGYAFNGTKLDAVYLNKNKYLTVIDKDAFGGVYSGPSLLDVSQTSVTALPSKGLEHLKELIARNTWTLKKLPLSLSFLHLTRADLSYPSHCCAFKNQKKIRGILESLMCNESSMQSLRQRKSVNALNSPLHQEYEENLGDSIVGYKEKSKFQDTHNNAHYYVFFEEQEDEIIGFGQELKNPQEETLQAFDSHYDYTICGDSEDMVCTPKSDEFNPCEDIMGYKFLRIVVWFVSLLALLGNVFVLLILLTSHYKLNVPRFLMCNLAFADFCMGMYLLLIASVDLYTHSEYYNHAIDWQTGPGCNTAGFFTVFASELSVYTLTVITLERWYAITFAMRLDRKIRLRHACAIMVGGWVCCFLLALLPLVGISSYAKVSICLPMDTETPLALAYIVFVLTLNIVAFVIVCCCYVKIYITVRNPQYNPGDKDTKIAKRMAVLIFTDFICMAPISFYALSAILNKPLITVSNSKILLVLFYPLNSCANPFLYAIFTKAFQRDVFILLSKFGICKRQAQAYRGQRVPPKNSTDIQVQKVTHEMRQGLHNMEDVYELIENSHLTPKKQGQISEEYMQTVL
# Chain of Luciferin 4-monooxygenase (Photinus pyralis) (P08659 whole entry, looked up): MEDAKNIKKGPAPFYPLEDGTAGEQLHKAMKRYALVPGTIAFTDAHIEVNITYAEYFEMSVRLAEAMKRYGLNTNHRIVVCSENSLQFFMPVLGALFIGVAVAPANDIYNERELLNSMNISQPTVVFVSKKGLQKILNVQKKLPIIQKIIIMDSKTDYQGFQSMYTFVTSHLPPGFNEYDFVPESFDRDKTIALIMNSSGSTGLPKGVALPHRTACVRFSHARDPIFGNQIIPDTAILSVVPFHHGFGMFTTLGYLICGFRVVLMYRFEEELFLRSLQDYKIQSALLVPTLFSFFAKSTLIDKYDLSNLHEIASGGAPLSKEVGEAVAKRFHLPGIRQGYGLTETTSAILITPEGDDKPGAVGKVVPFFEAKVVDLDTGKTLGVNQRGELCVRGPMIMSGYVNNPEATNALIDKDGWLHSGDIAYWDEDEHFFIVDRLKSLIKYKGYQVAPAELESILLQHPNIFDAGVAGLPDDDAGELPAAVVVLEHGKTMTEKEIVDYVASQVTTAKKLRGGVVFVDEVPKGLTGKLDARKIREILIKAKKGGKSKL
# Chain of Nuclear receptor subfamily 1 group I member 3 (Homo sapiens) (Q14994 whole entry, looked up): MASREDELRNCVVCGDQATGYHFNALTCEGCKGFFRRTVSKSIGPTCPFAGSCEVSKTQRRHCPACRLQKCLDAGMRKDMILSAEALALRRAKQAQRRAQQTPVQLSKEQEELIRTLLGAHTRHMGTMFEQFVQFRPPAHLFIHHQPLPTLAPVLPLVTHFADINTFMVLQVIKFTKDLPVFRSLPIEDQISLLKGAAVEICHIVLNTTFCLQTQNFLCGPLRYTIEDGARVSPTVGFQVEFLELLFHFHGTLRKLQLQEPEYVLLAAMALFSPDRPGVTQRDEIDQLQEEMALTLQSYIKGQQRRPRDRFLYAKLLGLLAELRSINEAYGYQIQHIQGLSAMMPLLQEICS
Compound,Potency [1],Potency [2],Potency [3],Potency [4],Potency [5],Potency [6],Potency [7],Potency [8],Potency [9],Potency [10],Potency [11],Potency [12],Potency [13],Potency [14],outcome [15],outcome [16],outcome [17],outcome [18],outcome [19],outcome [20]
CC(C)c1ccc(NC(=O)N(C)C)cc1,inactive,inactive,inactive,13.7 µM (active),71 µM (active),inactive,inactive,inactive,inactive,inactive,inactive,,,,,,,,,
CC(=O)NNc1ccccc1,inactive,inactive,inactive,inactive,,inactive,inactive,,,inactive,inactive,inactive,inactive,,,,,,,
CNC(=O)Oc1cccc(N=CN(C)C)c1,inactive,inactive,inactive,inactive,inactive,inactive,inactive,,inactive,,inactive,,,inactive,,,,,,
O=C(O)c1cc(I)cc(I)c1I,inactive,inactive,inactive,inactive,inactive,inactive,inactive,,inactive,,inactive,,,inactive,,,,,,
C=C(C)C(=O)OCCCCOC(=O)C(=C)C,inactive,inactive,inactive,inactive,,inactive,inactive,inactive,inactive,inactive,inactive,,inactive,inactive,,,,,,
CC[N+]1(CCOC(=O)C(O)(c2ccccc2)c2ccccc2)CCCCC1,inactive,inactive,,inactive,inactive,inactive,inactive,,inactive,,inactive,inactive,,inactive,,,,,,
C1CCNCC1,inactive,inactive,inactive,inactive,inactive,inactive,inactive,,inactive,,inactive,,,inactive,,,,,,
Cc1nc(N(C)C)nc(OC(=O)N(C)C)c1C,inactive,inactive,inactive,inactive,inactive,inactive,inactive,,inactive,,inactive,,,inactive,,,,,,
CCN(C(C)=O)c1cccc(-c2ccnc3c(C#N)cnn23)c1,inactive,inactive,inactive,inactive,inactive,inactive,inactive,,inactive,,inactive,,,inactive,,,,,,
O=C(Cc1ccccc1)c1ccccc1,inactive,inactive,inactive,,71 µM (active),inactive,inactive,inactive,inactive,,inactive,,,inactive,,,,,,
CC(C)(C)N(NC(=O)c1ccc(Cl)cc1)C(=O)c1ccccc1,inactive,inactive,inactive,inactive,inactive,,8.58 µM (active),inactive,inactive,inactive,,inactive,inactive,12.1 µM (active),,,,,,
O=C1c2ccccc2C(=O)N1SC(Cl)(Cl)Cl,inactive,53.7 µM (active) and 30.6 µM (active),17 µM (active) and 15.4 µM (active),,15.7 µM (active) and 20 µM (active),26.9 µM (active) and 43.3 µM (active),24 µM (active) and 19.3 µM (active),19.1 µM (active) and 15.4 µM (active),26.9 µM (active) and 24.3 µM (active),53.7 µM (active) and 61.1 µM (active),19.1 µM (active) and 12.2 µM (active),inactive,inactive,24 µM (active) and 27.3 µM (active),,,,,,
CCC1CCC(=O)O1 (centres undefined),inactive,inactive,inactive,inactive,inactive,inactive,inactive,,inactive,,inactive,,,inactive,,,,,,
SCc1ccccc1,inactive,inactive,inactive,,,inactive,inactive,inactive,inactive,,inactive,,,inactive,,,,,,
CC(C)(c1ccccc1)c1cc(-n2nc3ccccc3n2)c(O)c(C(C)(C)c2ccccc2)c1,inactive,,inactive,inactive,inactive,inactive,inactive,inactive,inactive,,inactive,inactive,,inactive,,,,,,
Nc1cccc2ccccc12,inactive,inactive,,,inactive,inactive,inactive,inactive,inactive,,inactive,,,inactive,,,,,,
CC(C)(C)OOC(C)(C)CCC(C)(C)OOC(C)(C)C,inactive,,inactive,inactive,inactive,inactive,inactive,inactive,inactive,inactive,inactive,inactive,inactive,inactive,,,,,,
CC(C)(C)NCC(O)c1ccccc1Cl (centres undefined),inactive,inactive,,,inactive,inactive,inactive,,inactive,inactive,inactive,inactive,inactive,inactive,inactive,inactive,inactive,inactive,inactive,inactive
O=[N+]([O-])c1cc(Cl)c(Cl)cc1Cl,inactive,inactive,,,inactive,inactive,inactive,inactive,inactive,inactive,,,inactive,inactive,,,,,,
CC1(C)CC(=O)CC(C)(C)N1[O],inactive,,inactive,inactive,inactive,inactive,inactive,inactive,inactive,inactive,inactive,inactive,inactive,inactive,,,,,,
CC(C)C1(C)N=C(c2ncccc2C(=O)O)NC1=O (centres undefined),inactive,inactive,,,inactive,inactive,inactive,inactive,inactive,,inactive,,,inactive,,,,,,
COc1cc(CC#N)cc(OC)c1OC,inactive,inactive,,,inactive,inactive,inactive,inactive,inactive,,inactive,inactive,,inactive,,,,,,
